# Test results taken from paper PMC5540273 (PLoS ONE, 2017).
# Tests used:
# [1] = tested on: SRPK1
# [2] = tested on: SRPK3
# [3] = tested on: STK16
# [4] = tested on: STK33
# [5] = tested on: STK36
# [6] = tested on: TEC
# [7] = tested on: TESK1
# [8] = tested on: TXK
# [9] = tested on: TGFBR1
# [10] = tested on: TGFBR2
# [11] = tested on: T1, TRKC
# T1 construct: gene NTRK3
# [12] = tested on: T2, TIE2
# T2 construct: gene TEK
# [13] = tested on: TNNI3K
# [14] = tested on: T3, TRKA
# T3 construct: gene NTRK1
# [15] = tested on: TSSK3
# [16] = tested on: TYK2(JH1domain-catalytic)
# [17] = tested on: ULK1
# [18] = tested on: ULK2
# 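Also: kd values determined as follow-up on hits from a single-replicate KINOMEscan panel screen.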
smiles,measurement,setting,value
Cl.O=S(=O)(c1cccc(F)c1)c1ccc(Nc2ncnc3cc(Br)sc23)cc1Cl [GSK306886],Kd,[1],> 10 µM
Cn1cc(-c2ccc3c(c2)CCN3C(=O)Cc2cccc(C(F)(F)F)c2)c2c(N)ncnc21 [GSK2606414],Kd,[2],> 10 µM
Cc1ccc(C)c(NC(=O)NCCNc2ccnc(Nc3ccc(F)cc3)n2)c1 [GSK1379878],Kd,[3],> 10 µM
c1ccc(-c2ccc3c(-c4ccnc(Nc5ccc6c(c5)OCCO6)n4)cnn3n2)cc1 [GW818941],Kd,[3],0.62 µM
Cl.Cl.c1ccc(-c2cc3ccncc3cc2OC2CCNCC2)cc1 [GSK1122999],Kd,[4],> 10 µM
same,Kd,[5],> 10 µM
CCc1nc(-c2cccc(N(C)S(=O)(=O)c3ccccc3)c2)c(-c2ccnc(Nc3ccc(N4CCN(C(C)=O)CC4)nc3)n2)s1 [GSK1645895],Kd,[5],0.056 µM
Cn1ccc2ncnc(Nc3ccc(Oc4cccc(Cl)c4)c(Cl)c3)c21,Kd,[6],> 10 µM
Cc1ccc(O)cc1Nc1cc(C(F)(F)F)nc2ccc(-c3ccncc3)cc12 [GW630823],Kd,[6],> 10 µM
CS(=O)(=O)CCNCc1nc(-c2ccc3ncnc(Nc4ccc(OCc5cccc(F)c5)c(Cl)c4)c3c2)cs1.Cl [GW583340],Kd,[7],> 10 µM
same,Kd,[8],> 10 µM
O=C(c1ccc(-c2cc(-c3c[nH]nc3-c3ccccn3)ccn2)cc1)N1CCCC1 [GW792479],Kd,[9],0.17 µM
FC(F)(F)c1ccc(-c2cc(-c3c[nH]nc3-c3ccccn3)ccn2)cc1 [GW599550],Kd,[9],0.22 µM
Clc1ccc(-c2cc(-c3c[nH]nc3-c3ccccn3)ccn2)cc1 [GW681251],Kd,[10],0.53 µM
same,Kd,[11],> 10 µM
CC(C)N1CCC(n2cnc(-c3ccc(F)cc3)c2-c2ccnc(N)n2)CC1 [SB-223132],Kd,[12],> 10 µM
O=C(Nc1ccccc1)Nc1ccc(Oc2ccc3nccn3n2)cc1,Kd,[13],> 10 µM
CC(=O)Nc1n[nH]c2ncc(-c3ccccc3)cc12 [SB-548492],Kd,[14],2.5 µM
Nc1n[nH]c2nnc(-c3ccccc3)cc12 [SB-517389],Kd,[15],> 10 µM
CC(C)(C)OC(=O)NC1CCCN(c2cc(-c3ccc4c(N)n[nH]c4c3)nc(N)n2)C1 (centres unmarked) [GSK2286096],Kd,[15],> 10 µM
C[C@@H]1CCN(C(=O)CO)C[C@@H]1N(C)c1ncnc2[nH]ccc12,Kd,[16],0.11 µM
CCCc1ccc(S(=O)(=O)NC2CCN(c3ccnc(Nc4ccc(OC)cc4)n3)C2)cc1 (centres unmarked) [GSK1379737],Kd,[17],> 10 µM
Fc1ccc(Nc2nccc(-c3c(-c4ccc(Cl)cc4)nn4ncccc34)n2)cc1F [GW829058],Kd,[18],> 10 µM
